From PubChem
In the library only some 1.8% were active in any assay of this set; here they are far more common.
aDG glyco act = alpha-DG glycosylation activation | Pro5-aDG cells, alpha-DG glycosylation AlphaScreen (IIH6); 0% Pro5, 100% B10-LARGE cell signal | activation, % at 10 µM | actives 0.22% (n = 360,000);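 active = activation of at least 8% versus controls, or a plate z-score of at least 8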;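 also: Pro5 are CHO cells carrying HIG-tagged alpha-DG that lacks glycosylation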
ARNT TACC3 PPI = disruptors of human ARNT/TACC3 interaction; Q9Y6A5; AlphaScreen His-ARNT PAS-B/GST-TACC3 binding, luminescence; TACC3 fragment carries E629A point mutation; inhibition, % at 9.99 µM; actives 0.66% (n = 390,000); AID 623870;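 active = mean inhibition of replicates at least 50% and at least half of replicates each reaching 50%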;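 also: 0% = complete ARNT plus TACC3 wells and 100% = ARNT alone without TACC3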
Bfl-1 A1 inh = inhibitors of the anti-apoptotic protein A1, read as caspase activation | caspase activation, % (no concentration beside the values) | MEF A1-2A-BIM cells, Caspase-Glo 3/7 luminescence, 3 h; percent of clofoctol response, vehicle zero | actives 0.066% (n = 330,000);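 active = over half of replicate activation scores above 10%, or exactly half above 10 with the replicate mean above 10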
Mot1-301 SUMO = SUMOylation pathway inhibition by Mot1-301 growth rescue | growth rescue, % at 18.8 µM | actives 1% (n = 320,000) | S. cerevisiae Mot1-301 growth rescue, ATP luminescence, 38.5C; percent above DMSO median, 100 means doubled;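 active = every valid replicate shows activation above 250% relative to neutral control wells; inactive = the rest, any valid replicate at or below 250%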;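 also: OY570 slx delta 5 strain wells were the positive control but not used for scaling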
AI-2 QS mod = modulators of Vibrio harveyi AI-2 quorum sensing system | Vibrio harveyi JMH597 AI-2 luminescence/OD600 ratio, 9 h; hits give low values; strain lacks LuxN and CqsS sensors; 0 = neutral-control median | actives 0.4% (n = 300,000) | activity change, % at 7.5 µM; in the data active = activity change below about -75%, passing the limit was not always enough;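 also: luminescence divided by OD600 gain over 9 h not by final OD600 alone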
Yeast Mot1 SUMO = SUMO pathway inhibitors in yeast Mot1-301 growth; S. cerevisiae Mot1-301 galactose growth, ATP luminescence, 24 h; -100 = growth of slx-deleted rescue strain; 2,300 tested, under 10 active; AID 493004; growth activity, percent, % at 42 µM; shares compounds with Mot1-301 SUMO;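 active = Signal drops as the depositor expects, and the fitted half-maximal dose is no more than ten times the top valid tested dose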;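 also: more negative values mean stronger growth rescue toward the control strain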
The depositor's hits bear a star; ? = inconclusive; / = not tested or not shown; + = active, no number; ! = not confirmed by another sample.

SMILES	aDG glyco act	ARNT TACC3 PPI	Bfl-1 A1 inh	Mot1-301 SUMO	AI-2 QS mod	Yeast Mot1 SUMO
C[C@H]1CN([C@@H](C)CO)C(=O)c2cc(N(C)C)ccc2O[C@H]1CN(C)C(=O)Nc1ccc2c(c1)OCO2	/	9.0	/	/	/	/
O=C(O)COc1ccc(Br)cc1/C=N\Nc1ccccn1	-0.1	9.1	2.9	425.2*	19.8	0.8
CN(C)c1ccnc2sc3c(NCC(O)CO)ncnc3c12 (stereo not given)	-0.3	-0.6	2.1	616.5*	12.6	0.0
COCCn1c(-c2ccc(Cl)cc2)cnc1SCC(=O)NCCc1ccc(OC)c(OC)c1	1.1	11.2	0.8	472.8*	24.1	0.1
CCc1noc(C)c1C(=O)Nc1nc(-c2ccc(F)cc2)c(C)s1	0.8	-5.5	?	634.3*	23.8	-0.2
COc1cc(SC)ccc1C(=O)Nc1cc(C)c(OCC(=O)N2CCOCC2)c(C)c1	2.4	-5.3	1.0	562.0*	29.7	-0.4
CCOc1ccccc1NC(=O)Nc1ccc(OC)nc1	0.1	-1.6	?	-2.7	17.5	/
CCN1CCN(CCCOc2ccc(Cl)cc2Br)CC1	3.9	6.9	-0.4	-3.3	0.9	/
O=C(N/N=C/c1cccc(F)c1)c1c(O)c2ccccc2[nH]c1=O	3.4	-10.3	-1.9	-1.9	17.9	/
COc1ccc2c(c1)OC[C@H]1[C@H]2N2C(=O)c3ccccc3NC(=O)[C@@]2(C)[C@H]1c1ccccc1	0.5	-9.6	1.7	639.6*	/	1.6
COc1ccccc1NC(=O)COC(=O)CC(C)(C)CC1=NS(=O)(=O)c2ccccc2N1	0.6	0.9	0.8	395.6*	17.3	-0.1
Cc1ccc(C(=O)/C=C/Nc2ccccc2C(N)=O)cc1	0.0	-0.9	0.8	480.9*	19.2	-0.2
CN(C(=O)COC(=O)c1cncc(Br)c1)C1CCCCC1	-0.1	-3.8	-0.2	7.9	/	/
CCn1cc(C(=O)N(C)c2ccc(OC)cc2OC)c2cc(OC)c(OC)cc2c1=O	-0.1	-3.1	0.9	415.0*	0.0	-0.1
O=C(c1ccccc1)c1cccs1	0.3	/	2.2	0.9	-4.6	/
COc1cc(CC(NC(C)=O)C(=O)NC2CCN(C(=O)Nc3ccccc3Cl)CC2)cc(OC)c1 (stereo not given)	-0.3	/	1.6	311.6	38.0	/
O=C(O)c1cccc(N2C(=O)C3C4C=CC(C4=C(c4ccccc4)c4ccccc4)C3C2=O)c1 (stereo not given)	0.0	/	1.9	598.6*	-1.8	0.2
S=c1nc(-c2ccccc2Br)[nH][nH]1	0.0	17.2	0.1	-7.9	33.2	/
COC(=O)c1ccc2nc(-c3cccc(Cl)c3)c(CC3CCCCC3)n2c1	2.0	/	/	/	/	/
CCOC(=O)C1CCN(Cc2ccc(OCc3ccccc3)cc2)CC1	0.2	-2.7	0.0	554.9*	17.6	-0.9
Cn1cc(Br)c(C(=O)NNC(=O)c2ccc(Br)cc2)n1	-0.3	-37.5	0.0	-16.1	/	/
COc1ccc2c(c1)[C@@H]1[C@H](CO2)[C@H](c2ccccc2)[C@]2(C)C(=O)Nc3ccc(C)cc3C(=O)N12	0.3	-3.5	0.1	3.0	/	/
O=C(O)CC(NC(=O)OCc1ccccc1)c1ccc(Br)cc1 (stereo not given)	-0.2	/	0.7	584.8*	4.1	0.5
C/C(=N\NC(=O)CN1CCN(Cc2ccc(C)cc2)CC1)c1ccncc1	0.0	-1.6	-0.4	155.2	15.3	/
COc1ccc(NC(=O)CN2C(=O)c3ccccc3S2(=O)=O)cc1OC	0.0	-0.3	0.4	403.5*	7.5	0.2
SMILES	aDG glyco act	ARNT TACC3 PPI	Bfl-1 A1 inh	Mot1-301 SUMO	AI-2 QS mod	Yeast Mot1 SUMO
CCN(CC)c1ccc2c(C)c(CN3CCOCC3)c(=O)oc2c1	0.5	-20.9	0.2	+	17.6	-0.6
CCCC(O)(c1ccccc1)C(CN1CCOCC1)c1ccccc1 (stereo not given)	0.1	-1.7	1.3	42.9	15.1	/
Cc1ccsc1C(=O)NCCc1ccc(S(N)(=O)=O)cc1	-0.2	-23.4	0.2	764.9*	12.0	0.0
Nc1cc(=O)[nH]c(=O)n1CCc1ccccc1	0.0	2.8	0.8	541.9*	23.5	0.5
O=C(N/N=C/c1ccccn1)NC12CC3CC(CC(C3)C1)C2	-0.1	9.8	-1.7	611.9*	7.0	0.6
COc1ccc(C2=Nn3c(nnc3-c3ccco3)SC2)cc1	0.0	35.4	-0.5	532.8*	48.2	-0.6
CCN(CC(=O)N1CCCCCC1)S(=O)(=O)c1ccc(Cl)cc1	-0.1	1.5	0.7	+	28.1	-0.4
CCCN=C(C)c1c(-c2ccccc2)[nH]n(-c2nc3ccccc3s2)c1=O	0.1	-2.2	0.5	-26.5	19.5	/
CCCCn1nnnc1SCC(=O)Nc1ccc(C)cc1	0.0	43.8	1.0	3.5	7.4	/
O=CN(CCN(C=O)CN1CCCCC1)CN1CCCCC1	-0.1	-13.1	-0.2	-0.1	0.9	/
CO[C@@H]1CN(C)C(=O)c2cc(NC(=O)c3ccccc3F)ccc2OC[C@@H](C)N(C(=O)c2ccccc2F)C[C@H]1C	/	-5.1	/	/	/	/
Cc1ccc(NC(=S)Nc2cc(C(=O)O)ccc2N2CC3CC(C2)c2cccc(=O)n2C3)cc1C (stereo not given)	0.0	23.9	0.4	2.3	22.7	/
CCn1cc(CCCC(=O)NCc2cccnc2)c2ccccc21	0.1	3.2	-0.2	-11.0	22.8	/
CCCCOC(=O)C1C2C=C[C@]3(CN(CCCOC)C(=O)[C@H]13)O2 (stereo not given in full)	-0.4	-6.6	0.8	-11.8	21.1	/
O=C(Nc1ccc2nc(-c3ccc4nc[nH]c4c3)[nH]c2c1)c1cccs1	0.1	-1.2	-0.3	465.2*	32.1	-0.1
CCCN1C(=O)/C(=C/c2ccc(C)s2)NC1=S	0.1	1.5	0.1	-29.0	8.7	/
C[C@@H]1CCCCO[C@H](CN(C)C(=O)NC2CCCCC2)[C@@H](C)CN([C@@H](C)CO)C(=O)c2cc(NC(=O)NC3CCCCC3)ccc2O1	/	-2.0	/	/	/	/
CC1CN(S(=O)(=O)c2cccc(C(=O)Nc3ccccc3N3CCCCC3)c2)CC(C)O1 (stereo not given)	0.6	-4.6	1.9	51.4	12.4	/
COc1ccccc1CNC(=O)C(C)Sc1ccc(C)cc1 (stereo not given)	-0.3	-5.1	0.7	415.6*	23.1	-0.5
